Test results: PubChem BioAssay (NCI)
The panel holds about 83,000 compounds, 20% with a hit somewhere; the sample as a whole holds those more often.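 For each line, cells grew in 96-well plates with the test compound present at a single concentration for 48 hours.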 Values without a mark were called inactive. The source made the active and inactive calls. Rule for the calls: active = growth percent below 10; inactive = the rest.

test system: HOP-92 NSCLC; assay: NCI-60 one-dose screen, 48 h (100 = growth as untreated, 0 = no growth, -100 = all killed); conditions: 10 µM unless noted

| SMILES | growth |
| --- | --- |
| COc1cc(/C=C/C(=O)N2CCN(C(=O)c3cc(OC)c(OC)c(OC)c3)CC2)ccc1OCCCOc1cc2c(cc1OC)C(=O)N1CCC[C@H]1C=N2 | -37.1% (active) |
| O=C(NC1CCC(Br)CC1)C1CCCC(S(=O)(=O)NC2CCCCC2)C1 (stereo unspecified) | -15.2% [25 µM] (active) |
| COc1cc(/C=C/c2cn[nH]c2-c2ccc(C)cc2)cc(OC)c1OC | 45.6% |
| COc1ccc(C/C(C)=C(\c2ccc(Cl)cc2)c2ccc(OCCN3CCCC3)cc2)cc1 | 70.5% |
| CN(C)Cc1ccc(NC(=O)c2cncc(C#Cc3cnc(N)c4ncccc34)c2)cc1C(F)(F)F | 73.9% |
| COC(=O)c1c(C)nc(C)c2c1C(=O)C=C(NCc1ccccc1)C2=O | 117% |
| N#CSc1c[nH]c2ccc(/C=C/C(=O)/C=C(O)/C=C/c3ccc4[nH]cc(SC#N)c4c3)cc12 | -21.3% (active) |
| Cc1ccc(-c2nc(SCC(=O)N3CCN(c4cc5c(cc4F)c(=O)c(C(=O)O)cn5C4CC4)CC3)nc(Cl)c2C#N)cc1 | 112% |
| COC(=O)/C=C1/SC(=NCc2ccccc2)N(CCc2c[nH]c3ccccc23)C1=O | 74.6% |
| C=C(C)[C@@H]1CC[C@]2(C(=O)N3CCN(C)CC3)CC[C@]3(C)[C@H](CC[C@@H]4[C@@](C)(CCC(=O)O)[C@H](C(=C)C)CC[C@]43C)[C@@H]12 | 78.6% |
| Nc1[nH]nc2nc(-c3ccccc3)n3c4ccccc4nc3c12 | 122% |
| CN1CCOCCN(C)Cc2ccc3ccc(cc3c2)CN(C)CCOCCN(C)Cc2ccc3ccc(cc3c2)C1 | 85.8% |
| COc1ccc(/C=N/Nc2c3ccccc3nc3ccccc23)cc1 | 90.2% |
| C=C1C(=O)O[C@H]2[C@H]1CC/C(CNC(=O)Cc1c[nH]c3ccccc13)=C\CC[C@@]1(C)O[C@@H]21 | 45.1% |
| COc1ccc2c(c1)CC[C@@H]1[C@@H]2CC[C@]2(C)c3c(cc(C#N)c4c3sc3ccccc34)C[C@@H]12 | 62.4% |
| O=C(c1c[nH]c2ccccc12)c1n[nH]c(=S)n1-c1ccc([N+](=O)[O-])cc1 | 80.3% |

| SMILES | growth |
| --- | --- |
| Cc1c2cnccc2c(C)c2c1c1cc(CO)ccc1n2C | -20% (active) |
| COc1cc(-c2nccc3[nH]c(-c4cccc5[nH]ccc45)nc23)cc(OC)c1OC | -2.13% (active) |
| Clc1ccc(-c2nc(C(Cl)Cl)nc3cc(-c4ccccc4)nn23)cc1 | 49.4% |
| CC1=Nc2cnc(Nc3ccc(N4CCCCC4)cc3)nc2Nc2ccccc21 | 60.9% |
| CN(C)c1ccc([C@@H](C(=O)Nc2cccc([N+](=O)[O-])c2)N(C(=O)c2cc3ccccc3[nH]2)c2cccc([N+](=O)[O-])c2)cc1 | 70.9% |
| O=C(CSc1nnnn1-c1ccccc1)Nc1ccc(Oc2ccccc2)cc1 | 75% |
| COc1cc(/C=C/C(=O)c2cccc(-n3cc(-c4ccc(Cl)cc4)[nH]c3=O)c2)ccc1O | 56.9% |
| Oc1c(CN2CCC(N3CCOCC3)CC2)cc(Cc2cc(CN3CCC(N4CCOCC4)CC3)c(O)c3ncccc23)c2cccnc12 | 41.7% |
| c1ccc2cc(Cn3cc(CSc4nc5ccccc5s4)nn3)ccc2c1 | 98.7% |
| CN(C)Cc1cc(C(C)(C)C)cc(Br)c1O | 87.5% |
| CCN(CC)CCOc1ccc(/C(=C(\C)Cc2ccc(OC)cc2)c2ccc(OC(=O)NCc3ccccc3)cc2)cc1 | 59% |
| C=C1C(=O)O[C@H]2[C@H]1CC/C(COC(=O)NCc1ccc(Cn3c(=O)sn(-c4ccc(I)cc4)c3=O)cc1)=C\CC[C@@]1(C)O[C@@H]21 | 54.9% |
| O=c1oc2ccccc2cc1-c1nn(-c2ccccc2)cc1-c1nn[nH]n1 | 92.2% |
| O=c1oc2c(cc1-c1ccccc1)c(=O)[nH]c1ccccc12 | 103% |
| CC1=C(Cl)C(=O)c2cc(C)ccc2C1=O | 88.5% |
